What all share (test): NCI-60 one-dose screen, 48 h (100 = growth as untreated, 0 = no growth, -100 = all killed)
What all share (details): 10 µM unless noted

Assay [1] deals with NCI-H23 lung.
For assay [2], the system named is NCI-H226 lung.
Assay [3] relates to NCI-H322M lung.
Assay [4] has as its system HOP-62 NSCLC.
The subject of assay [5] is NCI-H460 lung.
Assay [6] has as its system HOP-92 NSCLC.
Assay [7] has as its system NCI-H522 lung.
The test system of assay [8] is A549/ATCC NSCLC.
The subject of assay [9] is 786-0 renal.
Assay [10] concerns COLO 205 colon.
For assay [11], the system named is DU-145 prostate.
For assay [12], the system named is K-562 leukemia.
For assay [13], the system named is MALME-3M melanoma.
Assay [14] relates to MDA-MB-231 breast.
Assay [15] concerns RXF 393 renal.
For assay [16], the system named is SF-268 CNS.
In assay [17] the test system is SF-295 CNS.
Assay [18] relates to SF-539 CNS.
The test system of assay [19] is UACC-257 melanoma.
Assay [20] deals with M14 melanoma.

Growth data for eight compounds are collected here from PubChem BioAssay (NCI).

Compounds without any hit were thinned out: in the full panel of roughly 83,000, 20% have a hit.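 Interpretation: 100, growth as untreated; towards 0, rising growth inhibition; 0, no net growth; 0 to -100, cell death. Compounds scoring below 10 were considered active.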 A number with no mark means an inactive call. Active and inactive are the calls of the source.

Regarding `CC1OC(C(=O)N2CCN(CCO)CC2)CC1COC1CCCCC1` (stereo not given), the growth in assay [1] is 94% [50 µM]; in [2] it was 84.3% [50 µM]; in [3] it was 90.9% [50 µM]; in assay [4] it was 85.7% [50 µM]; in [5], 100% [50 µM]; in assay [6] it was 87% [50 µM]. Besides, the growth was 93.2% [50 µM] in assay [7]; 94.2% [50 µM] in assay [8]; 109% [50 µM] in assay [9]; 105% [50 µM] in [10]; 105% [50 µM] in [11]; 91.6% [50 µM] in assay [12]. The growth in assay [13] was 88.2% [50 µM]; in [14], 94.5% [50 µM]; in assay [15], 102% [50 µM]; in assay [16], 97.2% [50 µM]; in assay [17] it was 102% [50 µM]; in assay [18] it was 97.8% [50 µM]. In addition, the growth in assay [19] is 98% [50 µM]; in assay [20], 100% [50 µM].

As to `CCOC(=O)CCC(=O)P(=O)(O)O`, the growth in assay [1] is 116%; in [2], 110%; in assay [3] it was 103%; in assay [4], 97.8%; in assay [5] it was 113%; in [6], 38.9%. Besides, the growth in assay [7] is 84.7%; in assay [8], 96.9%; in [9] it was 98.6%; in assay [10], 93.9%; in assay [11], 114%; in [12], 8.96% (active). Also, the growth in [13] was 103%; in assay [14], 119%; in [15] it was 122%; in assay [16], 114%; in [17] it was 101%; in assay [18], 101%. Further, the growth in [19] was 93%; in assay [20], 92.4%.

`COc1ccc(-n2c(=O)n(-c3ccc(-c4nc5ccc(F)cc5s4)cc3)c(=O)c3cccnc32)cc1`: the growth in assay [1] is 89.9%; in assay [2] it was 105%; in [3], 102%; in assay [4] it was 89.2%; in assay [5], 110%; in [6], 118%. Also, the growth in assay [7] was 88.8%; in [8], 96.5%; in assay [9], 99.5%; in assay [10] it was 106%; in assay [11] it was 106%; in assay [12], 99.7%. Moreover, the growth was 101% in assay [13]; 97.1% in assay [14]; 129% in assay [15]; 106% in [16]; 94.5% in assay [17]; 107% in assay [18]. The growth in assay [19] is 94.7%; in assay [20] it was 107%.

With `CC(Cc1cccc2ccccc12)C(N)=O` (stereo not given), the growth is 99.9% in assay [1]; 100% in assay [2]; 98.1% in [3]; 94.6% in assay [4]; 110% in assay [5]; 81.1% in assay [6]. Besides, the growth in assay [7] was 96.6%; in [8] it was 96.7%; in [9], 97.7%; in assay [10], 111%; in [11], 110%; in assay [12] it was 104%. In addition, the growth in assay [13] was 111%; in [14] it was 100%; in [15], 113%; in [16], 106%; in assay [17] it was 100%; in assay [18], 96.6%. The results for the growth in [19] and in [20] were 104% and 108%, respectively.

On to `COc1cc2ncnc(Nc3ccc(S(=O)(=O)Nc4cc(C)on4)cc3)c2cc1OCCCN1CCOCC1`, for which the growth in [1] is 100%; in assay [2], 94%; in [3] it was 101%; in assay [4], 95.8%; in assay [5], 110%; in assay [6], 87.4%. Further, the growth in assay [7] was 96.8%; in assay [8] it was 95.3%; in assay [9] it was 107%; in assay [10], 106%; in assay [11], 108%; in assay [12], 102%. Moreover, the growth in assay [13] was 95.3%; in assay [14] it was 105%; in assay [15], 102%; in assay [16], 98.1%; in assay [17], 97.7%; in [18] it was 99.4%. Moreover, the growth in assay [19] is 99.8%; in [20], 105%.

Take `C=C(CNCCc1ccc(O)cc1)[C@@H]1CC[C@]2(CO)CC[C@]3(C)[C@H](CC[C@@H]4[C@@]5(C)CCC(N)C(C)(C)[C@@H]5CC[C@]43C)[C@@H]12` (stereo not given in full): the growth was -66.5% (active) in assay [1]; 87.6% in assay [2]; -53.7% (active) in assay [3]; -74.7% (active) in [4]; -86.7% (active) in assay [5]; -78.8% (active) in assay [6]. Moreover, the growth was -64.8% (active) in [7]; -66.6% (active) in assay [8]; -87.3% (active) in assay [9]; -72.2% (active) in assay [10]; -68.6% (active) in assay [11]; -50.9% (active) in assay [12]. The growth in [13] is -86.2% (active); in [14], -80.5% (active); in assay [15] it was -90.9% (active); in [16], -74.3% (active); in assay [17], -82% (active); in assay [18], -93.4% (active). Besides, the growth in assay [19] is -77.3% (active); in assay [20], -81.8% (active).

For the compound `COc1ccc(/C=C/C(=O)c2ccc(-n3cc(CN4CCN(c5cc6c(cc5F)c(=O)c(C(=O)O)cn6C5CC5)CC4)nn3)cc2)cc1`, the growth in assay [1] was 78.7%; in [2] it was 67.3%; in [3], 72.8%; in [4], 75.6%; in [5], 77.9%; in assay [6], 66.6%. The growth is 67.6% in [7]; 66.1% in assay [8]; 71.9% in assay [9]; 98.2% in assay [10]; 83.2% in assay [11]; 42.6% in assay [12]. For the same compound, the growth in assay [13] was 66.2%; in assay [14], 67.2%; in assay [15] it was 64.2%; in assay [16], 56%; in assay [17] it was 94.9%; in assay [18] it was 50.8%. For the same compound, the results for the growth in assay [19] and in [20] were 78.7% and 59%, respectively.

With `CC/C(=C(/c1ccc(Cl)cc1)c1ccc(OCCN(CC)CC)cc1)c1ccc(OC)cc1`, the growth is 48.7% in assay [1]; 80.5% in [2]; 66.9% in [3]; 89.2% in assay [4]; 16.6% in [5]; 51.7% in assay [6]. Further, the growth is 66.6% in assay [7]; 48.8% in assay [8]; 49.5% in [9]; 22.2% in [10]; 74.4% in [11]; -18% (active) in assay [12]. The growth was 68.2% in assay [13]; 71.8% in assay [14]; 45% in assay [15]; 79.3% in assay [16]; 36.9% in assay [17]; 62.3% in assay [18]. Also, the growth in assay [19] is 64.9%; in [20], 34.5%.
